The list is not random: actives were taken first. Their share in the collection is about 12%.
BAZ2B inh: BAZ2B (human) inhibition. actives 4.4% (n = 360,000). AlphaScreen BAZ2B-H3K14Ac peptide displacement. Potency, µM (top dose mostly 114 µM), without a hit: at the highest dose activity change, negative = inhibition, hits mostly inhibitors. AID 504333. Q9UIF8; note: % is set by controls: 0 for no effect and ±100 for the full control effect; nearly all actives have a fitted effect of over 60% in size
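BAZ2B 50 nM plus b-H3(5-23)K14Ac 50 nM, PBS pH 7.4/0.01% Tween-20, 30 min RT; compound added (max 110 uM), 30 min RT; streptavidin donor/Ni-chelate acceptor beads 10 ug/mL final, 20 min dark; AlphaScreen read.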
JMJD2A Tudor: blocks the human JMJD2A Tudor domain. AlphaScreen JMJD2A-Tudor / H3K4me3 peptide binding. AID 504339. actives 4.4% (n = 390,000). Potency, µM (titrated, usually from 114 µM), for inactives: top-dose activity change, negative = inhibition, usual class: inhibitors. O75164; note: % is set by controls: 0 for no effect and ±100 for the full control effect; nearly all actives have a fitted effect of over 50% in size
PLK1 PBD inh: PLK1 (human) polo-box domain binding inhibition | Plk1 PBD binding of FITC phosphopeptide, fluorescence polarization | Potency, µM, inactives show max response, negative = inhibition, most hits filed as inhibitors | actives 2.8% (n = 360,000); note: series mostly up to about 57 µM; % is set by controls: 0 for no effect and ±100 for the full control effect; nearly all actives have a fitted effect of over 65% in size
Target sequence (P53350 whole entry, looked up, the tested form may be a part): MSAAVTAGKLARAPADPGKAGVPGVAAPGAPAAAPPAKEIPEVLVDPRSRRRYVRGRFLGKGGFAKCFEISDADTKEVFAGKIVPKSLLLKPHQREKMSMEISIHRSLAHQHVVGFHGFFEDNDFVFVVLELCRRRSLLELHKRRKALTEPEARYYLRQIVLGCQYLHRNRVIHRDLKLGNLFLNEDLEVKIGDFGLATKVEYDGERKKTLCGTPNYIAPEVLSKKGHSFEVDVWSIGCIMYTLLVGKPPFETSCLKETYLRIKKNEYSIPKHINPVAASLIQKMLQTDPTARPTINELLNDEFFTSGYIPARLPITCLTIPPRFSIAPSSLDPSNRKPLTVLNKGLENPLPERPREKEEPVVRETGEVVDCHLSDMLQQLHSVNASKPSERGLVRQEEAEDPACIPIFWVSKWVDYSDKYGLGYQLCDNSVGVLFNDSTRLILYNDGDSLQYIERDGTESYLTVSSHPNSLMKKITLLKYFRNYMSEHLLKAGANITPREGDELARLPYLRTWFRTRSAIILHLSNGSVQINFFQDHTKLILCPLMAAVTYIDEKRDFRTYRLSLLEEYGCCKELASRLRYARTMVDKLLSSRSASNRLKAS
G9a block: inhibitors of human histone lysine methyltransferase G9a. Q96KQ7. G9a H3K9 monomethylation, AlphaScreen, 2 h. Potency, µM (series often up to 102 µM), for inactives: at the highest dose activity, negative = inhibition, actives largely listed as inhibitors. actives 8.8% (n = 350,000); note: % is set by controls: 0 for no effect and ±100 for the full control effect; nearly all actives have a fitted effect of over 75% in size
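Methyltransferase reactions run at room temperature for 2 h (20 nM enzyme, 500 nM biotin-H3K9 peptide, 20 uM SAM) after a 15 min compound preincubation; product detected by AlphaScreen beads and anti-H3K9me1 antibody.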
Sfp inh: Sfp phosphopantetheinyl transferase inhibition | Q9F4F7 | Biochemical Sfp PPTase activity, qHTS | Potency, µM, without a hit: largest response in the series, negative = inhibition, hits mostly inhibitors | actives 3.5% (n = 310,000);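 note: the enzyme is Sfp with the accession as filed and its product quenches rhodamine fluorescence; 0% = enzyme reaction without inhibitor and -100% = no enzyme wells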
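Compounds were incubated with enzyme (final 15 nM) for 15 min at room temperature before substrate addition started the reaction. Fluorescence at 525 nm excitation, 598 nm emission was recorded immediately and after 30 minutes.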
HP1b chromo inh: HP1-beta chromodomain-methylated histone interaction inhibition; Potency, µM (titrated, usually from 114 µM), for inactives: at the top dose activity change, negative = inhibition, most hits filed as inhibitors; AlphaScreen HP1-beta / biotin-H3K9me3 peptide binding; actives 0.56% (n = 390,000); P83916; AID 540317; note: nearly all actives have a fitted effect of over 70% in size
Target sequence (P83916 whole entry, looked up): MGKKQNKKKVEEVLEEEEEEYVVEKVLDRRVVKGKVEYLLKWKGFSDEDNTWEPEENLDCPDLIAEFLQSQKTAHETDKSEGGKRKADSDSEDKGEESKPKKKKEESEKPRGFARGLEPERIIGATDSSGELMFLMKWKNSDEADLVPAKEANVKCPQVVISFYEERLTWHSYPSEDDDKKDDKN
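AlphaScreen: HP1-beta (50 nM) preformed 30 min with biotin-H3(1-18)K9me3 peptide (50 nM) in PBS pH 7.4, 0.01% Tween-20. Compound added for 30 min at RT, then streptavidin donor/nickel chelate acceptor beads (10 ug/mL) for 30 min.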
Active calls of the source: *; ? = inconclusive; / = no result given; ! = a repeat was not active; [ ] = another dose, or the depositor's remark. Calls come from the whole dose curve; as a rule, active = well fitted curve in the direction sought with a large enough effect; inconclusive = small, poorly fitted or top-dose-only effect, or another doubt; inactive = no such curve, though single readings can be large; an effect the other way counts as inactive or inconclusive. Potency is the fitted concentration of half-maximal effect.

SMILES	BAZ2B inh	JMJD2A Tudor	PLK1 PBD inh	G9a block	Sfp inh	HP1b chromo inh
CCCN1CCC[C@@H]2Cc3[nH]ncc3C[C@H]21	/	-23.0%	-12.4%	25.1µM*!	-2.0%	7.9%
Cc1nc2ccc(NC(=O)c3ccc(Cl)s3)cc2s1	2.6%	-16.6%	-6.7%	4.1%	-1.7%	63.4%
CC[C@@]1(O)C(=O)OCc2c1cc1n(c2=O)-c2cc3ccccc3nc2C1	/	/	/	22.8%[59 µM]	1.0%	/
COC(=O)c1ccc(N2C(=O)CC(N3CCC(O)(c4ccc(Br)cc4)CC3)C2=O)cc1 (stereo not given)	4.3%	-8.6%	0.5%	11.2µM*	7.0%	49.4%
O=C1NC(=O)C2(Cc3ccccc3N3CCCC32)C(=O)N1c1cccc(Cl)c1 (stereo not given)	9.7%	-32.4%	-17.4%	31.6µM*	-11.3%	30.9%
c1ccc2nc(N3CCNCC3)ccc2c1	-0.4%	-11.7%	-14.6%	11.2µM*!	-9.2%	25.8%
CC1C(=O)OC2C1CC[C@@]1(C)C=CC(=O)[C@@]3(C)O[C@@]213 (stereo not given in full)	/	/	/	?	5.7%	/
Cc1csc(B(O)O)c1	/	-17.7%	/	/	40.6%	20.7%
Cc1ncc(CNC(=O)N(CCCl)N=O)c(N)n1	-10.0%	-33.8%	-9.2%	16.8µM*!	-27.5%	24.0%
O=C1CCCCC1CN1CCCCC1 (stereo not given)	/	/	/	-8.0%[12.7 µM]	7.1%	/
O=C(NCCCN1CCCC1)c1ccc2c(c1)N(Cc1cccc(Cl)c1)C(=O)c1ccccc1S2=O (stereo not given)	-10.9%[57.1 µM]	-20.1%	-1.9%	39.8µM*	-7.3%	19.4%
COC(=O)c1c(C)n(Cc2ccc3c(c2)OCO3)c2ccc(O)cc12	?	?	1.2%	35.5µM*	-7.7%	-15.7%
COc1ccc(CN2CCN(C(=O)Cc3ccccc3)CC2)cc1Br	?	25.1µM*	1.0%	/	89.1µM*	?
COc1ccc(/C=C/c2nc3ccccc3c(=O)n2-c2ccc(C)cc2)cc1O	-12.9%	-10.7%	/	6.4%[59 µM]	/	9.1%
CC(C)CN1CC[C@@]2(CCCN(C(=O)Oc3ccccc3)C2)C1	/	/	/	5.7%[12.7 µM]	-3.6%	/
O=C(OCC(=O)c1ccc([N+](=O)[O-])cc1)/C(=C/c1ccc(Cl)cc1)NC(=O)c1ccccc1	-10.9%	-12.9%	-6.6%	7.94µM*	?	44.1%
Cc1ccc(CN2CCN(Cc3ccccc3F)CC2)cc1	22.4µM*	20µM*	-1.0%	12.6µM*	-27.2%	?
Cc1cccc(N2C(=O)NC(=O)/C(=C\c3ccc4c(c3)CCCN4Cc3ccccc3)C2=O)c1	?	-23.7%	?	?	44.7µM*	14.5%
COCCNC(=O)c1c(N)n(Cc2ccco2)c2nc3ccccc3nc12	-2.4%	25.2%	-10.9%	3.3%	-25.7%	70.8%
CC1CN1P(=O)(Oc1ccc2ccccc2c1)N1CC1C (stereo not given)	/	-14.6%	3.5%	/	/	23.9%
O=C1c2cccc3cc([N+](=O)[O-])cc(c23)C(=O)N1c1ccccc1O	?	-9.0%[11.4 µM]	-3.9%	15.9%[12.7 µM]	-5.3%	23.4%
CCOC(=O)c1c(C)c(P(=S)(N2CCOCC2)N2CCOCC2)n(C)c1C	?	-24.8%	26.7µM*	6.31µM*	31.6µM*	?
O=[N+]([O-])c1ccc(N2CCCCCC2)c2ncccc12	14.1µM*	15.8µM*	?	25.1µM*	?	?
CC(C)c1ccc(OCC(=O)N2CCN(CCc3ccncc3)CC2)cc1	-27.0%	-10.6%	/	-3.8%[59 µM]	/	36.7%
O=[N+]([O-])c1ccc(N2CCCC(C(F)(F)F)C2)c2ccncc12 (stereo not given)	?	?	0.4%	50.1µM*	-7.1%	?
SMILES	BAZ2B inh	JMJD2A Tudor	PLK1 PBD inh	G9a block	Sfp inh	HP1b chromo inh
CCOc1ccc(Cc2c(O)[nH]c(=O)[nH]c2=O)cc1	6.2%	-11.6%	-8.5%	?	20µM*	47.1%
CS(=O)(=O)NNP(=O)(NNS(C)(=O)=O)NC(=O)c1ccc(Br)cc1	-14.2%	-17.1%	-4.6%	44.7µM*	6.7%	44.4%
Clc1ccccc1CNCCc1c[nH]c2ccccc12	/	/	0.4%	/	/	/
CC(CNC(=O)c1cccnc1)NC(=O)c1cccnc1 (stereo not given)	/	/	/	?	2.0%	/
C[C@H]1CC[C@@H]2[C@@H](C)[C@H]3C(C[C@H]4C5CC[C@H]6C[C@@H](O)CC[C@]6(C)C5CC[C@]34C)N2C1 (stereo not given in full)	/	-6.2%	/	/	-5.4%	36.4%
COc1ccc(NC(=S)NC(NC(=O)CF)C(Cl)(Cl)Cl)cc1[N+](=O)[O-] (stereo not given)	?	?	29.9µM*	22.4µM*	-8.3%	?
Cc1cc(/C=C2\C(=O)NC(=O)N(c3ccccc3)C2=O)c(C)n1-c1ccc(C(=O)O)c(Cl)c1	?	-25.9%	?	44.7µM*	-20.7%	5.3%
c1ccc(C[C@@H](c2ccccc2)N2CCCCC2)cc1	/	/	/	/	-1.8%	/
CCOP1(=S)Oc2cc3c(cc2C(C(=O)OC)(C(F)(F)F)O1)OCO3 (stereo not given)	-32.5%	?	23.8µM*	?	25.1µM*	?
NC(=O)O	/	/	/	/	11.8%	/
CCOc1ccccc1N=C1SCCCN1C	3.4%	79.4µM*	-0.2%	5.01µM*	-12.4%	30.7%
CSCCC(=O)Nc1cc(S(=O)(=O)N2CCOCC2)ccc1N1CCN(C)CC1	-1.9%	-16.1%	-16.5%	?	20.2%	18.9%
COC(=O)c1cn(S(=O)(=O)c2ccccc2)c2ccccc12	18.7%	40.6%	-5.8%	?	?	56.3%
COc1ccc(OC)c(CN2CCN(C(=O)Cc3ccccc3)CC2)c1	?	17.8µM*	-2.7%	5.01µM*	-39.5%	?
N=C1/C(=C\c2ccc(OC(=O)c3ccccc3Cl)cc2)C(=O)N=C2SC(N3CCOCC3)=NN12	44.7µM*	50.1µM*	29.9µM*	5.7%	-21.7%	-12.1%
OCCCc1ccc(O)c(O)c1	-13.9%	39.8µM*	-1.4%	-122.0%[59 µM]	50.1µM*	?
Cc1cc(C)cc(-n2c(/C=C/c3cccc(F)c3)nc3ccccc3c2=O)c1	4.8%	-13.8%	/	4.0%[59 µM]	/	4.4%
O=C1/C(=C/c2ccncc2)N2CCC1CC2	-18.4%	1.4%	0.6%	-5.4%[59 µM]	8.9%	49.5%
CN1c2ccc([N+](=O)[O-])cc2CC2(C(=O)NC(=O)N(c3ccccc3)C2=O)C1c1ccccc1 (stereo not given)	-36.1%	-35.3%	-4.4%	-10.3%[59 µM]	29.7%	-8.0%
CCOc1ccccc1CN1CCN(S(=O)(=O)CC)CC1	50.1µM*	5.62µM*	-6.5%	12.6µM*	-26.6%	?
OCC(O)Cc1ccc2c(c1)OCO2 (stereo not given)	/	/	/	-18.5%[2.33 µM]	5.0%	/
O=C1NC(=O)C(=Cc2ccccc2Oc2ccc(F)cc2)C(=O)N1	16.3%	-1.9%	11.9µM*	10µM*	44.7µM*	42.4%
CSc1nn(-c2ccc(C(=O)OCC(=O)NC(=O)NC(C)C)cc2)c(=S)s1	?	?	-5.9%	-18.5%[59 µM]	-5.8%	-9.8%
